# In PubChem BioAssay (NCI):
# Values joined by “and” are separate entries in the source; they are usually repeats but may differ in a detail not shown here. Identical values can stand only once. The panel holds about 83,000 compounds, 20% with a hit somewhere; the sample as a whole holds those more often.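 How to read the values: 0–100, growth inhibition (40 = 60% inhibited); 0, no net growth; -100 to 0, cell death (-40 = 40% of starting cells died; -100 = all dead).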 Values without a mark were called inactive. Active and inactive are the calls of the source.
# System: HL-60(TB) leukemia
# Test: NCI-60 one-dose screen, 48 h (100 = growth as untreated, 0 = no growth, -100 = all killed)
# Conditions: 10 µM
# Experimental: Growth inhibition of the HL-60(TB) human tumor cell line is measured as a screen for anti-cancer activity. Cells are grown in 96 well plates and exposed to the test compound for 48 hours. Compounds are tested at a single concentration, which is 10^-5 M for most compounds. The reported endpoint is percent growth (GI% or GIPRCNT), where numbers from 0 - 100% represent growth inhibition, and numbers from -100% - 0 represent cell death. For example, a value of 40 represents 60% growth inhibition. A value of 0 means no net growth occurred over the course of the experiment. A value of -40 indicates 40% of cells at the beginning of the experiment died by the end of the experiment. A value of -100 means all cells are dead at the end of the experiment.
# NCI-60 Human Tumor Cell Lines Screen was performed using the standard one-dose NCI protocol, which is described in more detail at https://dtp.cancer.gov/discovery_development/nci-60/default.htm.
# Compounds with GIPRCNT values below 10 were considered active. Activity score was based on GIPRCNT using the following formula: […]
# Score is 0 for GIPRCNT values of 100 or above, 50 for GIPRCNT values of 0, and 100 for GIPRCNT values of -100.
row,SMILES,growth [%]
1,O=C(O)CCCc1ccc(N(CCCl)CCCl)cc1,19.6

# Same assay, conditions: 10 µM unless noted
row,SMILES,growth
1,CO[C@H]1[C@H](O[C@@H]2C[C@@H]3C/C=C/C(=O)O[C@@H](CO)C[C@H](O)[C@@H]4C[C@H](C)[C@H](C/C=C\C=C\[C@H](C)C[C@H](C2)O3)O4)O[C@@H](C)[C@H](O)[C@H]1O,33.2%
2,CN(C)c1ccc([N+](=O)[O-])c([N+](=O)[O-])c1,66.7% and 88.1%
3,C/C(=C\c1ccn(-c2ccc(N)c(C(F)(F)F)c2)n1)[C@@H]1C[C@@H]2O[C@]2(C)CCC[C@H](C)[C@H](O)[C@@H](C)C(=O)C(C)(C)[C@@H](O)CC(=O)O1,7.41% (active)
4,O=[N+]([O-])c1ccc(CI)cc1,64.4%
5,COc1ccc(N)cc1N,128%
6,CCCCCCCCCCCCCCCCCCn1cc[n+](C)c1,3.76% (active) and 2.22% (active)
7,C=CC[PH+](c1ccccc1)c1ccccc1.C=CC[PH+](c1ccccc1)c1ccccc1.[Pt+2].[S-]c1ncccn1.[S-]c1ncccn1,-5.51% (active)
8,CN(C)c1ccc(N)cc1,95.1% and 38.5%
9,N#CC(N)c1ccccc1 (stereo not given),102%
10,C[C@]12CC[C@H]3[C@@H](C[C@@H]4SC(Nc5ccccc5)=N[C@@]45C/C(=N/O)CC[C@]35C)[C@@H]1CCC2=O,70.1%
11,CN(C)c1ccc(C=C2C(=O)NC(=O)NC2=O)cc1,102%
12,C[C@]12CC[C@@H](OC(=O)N(CCCl)N=O)C[C@@H]1CC[C@@H]1[C@@H]2CC[C@]2(C)C(=O)CC[C@@H]12,-21.8% (active)
13,Cc1cc(NC(=O)NCCCOc2ccc(N3C(N)=NC(N)=NC3(C)C)cc2Cl)ccc1S(=O)(=O)F,29.1%
14,Oc1cc(N2CC2)c(O)cc1N1CC1,16.1%
15,CC1=C2[C@H]3OC(=O)[C@@H](C)[C@@H]3CC[C@@]2(C)C=CC1=O,87.3%
16,C[C@@]12CCCc3coc(c31)C(=O)c1cc3c(cc12)C(=O)C1=C(NCCS1(=O)=O)C3=O,-45% (active)
17,CCN1C(=O)NC(=O)C(C)(N2C(=O)c3c(F)c(F)c(F)c(F)c3C2=O)C1=O (stereo not given),-70.3% (active)
18,C=CC[PH+](c1ccccc1)c1ccccc1.C=CC[PH+](c1ccccc1)c1ccccc1.[Pt+2].[S-]c1nc2ccccc2[nH]1.[S-]c1nc2ccccc2[nH]1,-20.8% (active)
19,CC1(C)CN=C(NN=C(/C=C/c2ccc(C(F)(F)F)cc2)/C=C/c2ccc(C(F)(F)F)cc2)NC1,-59.7% (active)

row,SMILES,growth
1,COc1ccc(N(CC(=O)NCCC[Te]c2ccccc2)C(=O)c2ccccc2)cc1,36.9%
2,O=C(NC(Cl)=C(Cl)Cl)P(=O)(c1ccccc1)c1ccccc1,110%
3,Cc1ccc(S(=O)(=O)n2cc([C@@]3(O)C[C@H](CSC#N)OC3=O)c3ccccc32)cc1,80.1%
4,COc1cc2c(cc1OC)-c1c3c(cc4c1[C@@H](C2)N(C)CC4)OCO3,32.5%
5,COc1cc2c(cc1OC)[C@@H]1C(=O)c3ccc4c(c3O[C@@H]1CO2)C[C@H](C(C)C)O4,19%
6,Cn1cc(C(=O)C[n+]2ccccc2)c2ccccc21,98.8%
7,Cc1cc(N)ccc1N,100%
8,CCCCCCCCCCCCCCCC[n+]1ccccc1,-55.7% (active)
9,Nc1ccc(P(=O)(O)O)cc1,136% and 106%
10,COc1cc(C=C2C(=O)NC(=O)NC2=O)ccc1O,95.6%
11,CCOC(=O)C1=C(C)/C(=C\c2[nH]c(C)c(C(=O)OCC)c2C)N=C1C,41.6%
12,NC(=O)c1c(Br)c(Br)c(Br)c(Br)c1C(=O)O (tested in a mixture with another compound),85% and 68.2%
13,CCC1(CCSC#N)C(=O)NC(=O)NC1=O,98.3%
14,COc1ccn(C)c(=O)c1C#N,104%
15,CC[C@H](C)[C@H](NC(=O)CN(C)C)C(=O)N(C)[C@H](C[C@@H](OC(C)=O)c1nc(C(=O)NC23C4C5C2C2C3C4C52C(=O)OC)cs1)C(C)C (stereo not given in full),-26.5% (active)
16,CC12CCC3C4CCC(=O)C=C4CCC3C1CC1CC(=O)OC12 (stereo not given),105%
17,O=Cc1cn(Cc2ccccc2)c2ccccc12,105%
18,C[C@]12CCc3sc(Nc4ccc(OC(F)(F)F)cc4)nc3C1=CC[C@@H]1[C@@H]2CC[C@]2(C)C(=O)CC[C@@H]12,44%
19,O=[N+]([O-])c1ccc(OCc2ccc(S(=O)(=O)F)c(Cl)c2)c(Cl)c1,88.9%

# Same assay, conditions: 75 µM
row,SMILES,growth
1,O=C(O)CCCc1ccc(N(CCCl)CCCl)cc1,3.35% (active)
